Whole data set: some 8,300 sequences, median “log2 fold change of degron read counts, EGFP-low vs EGFP+ sorted cells (limma voom), compound-induced degradation” near -1.1, cut for the highest 2% near 3.2. The sample holds the highest values, similar sequences and a random draw of the others, so the mix is not that of the screen.
T1: CRBN, Q96SW2
T1 chain: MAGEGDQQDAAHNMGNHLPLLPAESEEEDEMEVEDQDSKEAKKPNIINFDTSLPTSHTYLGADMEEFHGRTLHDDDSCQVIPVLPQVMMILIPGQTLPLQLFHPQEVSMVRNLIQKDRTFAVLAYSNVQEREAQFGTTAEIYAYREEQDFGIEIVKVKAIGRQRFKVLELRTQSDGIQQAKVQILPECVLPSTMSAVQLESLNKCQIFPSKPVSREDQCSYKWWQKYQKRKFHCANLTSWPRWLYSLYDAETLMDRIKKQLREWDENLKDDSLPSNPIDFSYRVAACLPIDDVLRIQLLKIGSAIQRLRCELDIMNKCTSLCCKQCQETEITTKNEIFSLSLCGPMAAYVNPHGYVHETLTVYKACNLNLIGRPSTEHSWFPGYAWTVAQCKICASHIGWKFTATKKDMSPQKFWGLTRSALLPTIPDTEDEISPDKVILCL


Molecular target: T1, CRBN, Q96SW2
Assay: log2 fold change of degron read counts, EGFP-low vs EGFP+ sorted cells (limma voom), compound-induced degradation; higher = more compound-induced degradation of the degron-EGFP fusion; degrons are variants of IKZF1/3 zinc finger 2; compound dose not given here
Conditions: Jurkat, 18 h
[1] = compound: compound 19 (5-tert-butyl-thalidomide)
[2] = compound: compound 22 (5-morpholino-thalidomide)
[3] = compound: compound 33 (diphenyl IMiD analogue)
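Further: pooled lentiviral library of zinc finger degron-EGFP fusions in mCherry-positive Jurkat cells, FACS-sorted after compound exposure, with degron abundance counted by next-generation sequencing.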

Sequence | log2 fold change of degron read counts [1] | log2 fold change of degron read counts [2] | log2 fold change of degron read counts [3] | log2 fold change of degron read counts (compound: thalidomide)
FCCNQCGREFTQKGNLLRHIKL [46F_47C_49N_50Q_52G_53R_54E_55F_67L_, Q9UKT9] | -3.21 | -3.01 | -3.16 | -3.5
FYCDVCGAIFTQKGNLLRHIKL [46F_47Y_49D_50V_52G_53A_54I_55F_67L_, Q9UKT9] | 0.745 | 0.688 | -0.626 | -1.86
LYCEICGFWCTQKGNLLRHIKL [46L_47Y_49E_50I_52G_53F_54W_55C_67L_, Q9UKT9] | 1.69 | 1.16 | 1.94 | 0.136
FHCEICGAGFTQKGNLLRHIKL [46F_47H_49E_50I_52G_53A_54G_55F_67L_, Q9UKT9] | 3.51 | 1.13 | 1.93 | -0.622
FICEICGAGFTQKGNLLRHIKL [46F_47I_49E_50I_52G_53A_54G_55F_67L_, Q9UKT9] | 0.51 | 2.54 | 1.87 | 2.76
FFCEICGAGFTQKGNLLRHIKL [46F_47F_49E_50I_52G_53A_54G_55F_67L_, Q9UKT9] | 3.51 | 2.9 | 1.61 | 0.677
FACEICGAGFTQKGNLLRHIKL [46F_47A_49E_50I_52G_53A_54G_55F_67L_, Q9UKT9] | 3.75 | 1.86 | 0.304 | 0.339
FDCEICGAGFTQKGNLLRHIKL [46F_47D_49E_50I_52G_53A_54G_55F_67L_, Q9UKT9] | 1.89 | -1.13 | -0.599 | -0.0656
FNCEICGAGFTQKGNLLRHIKL [46F_47N_49E_50I_52G_53A_54G_55F_67L_, Q9UKT9] | 3.46 | 0.722 | -0.0429 | -0.254
FTCEICGAGFTQKGNLLRHIKL [46F_47T_49E_50I_52G_53A_54G_55F_67L_, Q9UKT9] | 2.35 | 2.19 | 2.28 | 2.27
FNCEQCGAGFTQKGNLLRHIKL [46F_47N_49E_50Q_52G_53A_54G_55F_67L_, Q9UKT9] | -0.14 | -2.54 | -2.33 | -2.8
FRCEICGAGFTQKGNLLRHIKL [46F_47R_49E_50I_52G_53A_54G_55F_67L_, Q9UKT9] | 2.78 | 1.83 | 2.46 | 1.7
FWCNICGAFFTQKGNLLRHIKL [46F_47W_49N_50I_52G_53A_54F_55F_67L_, Q9UKT9] | 1.6 | 2.32 | 0.971 | -0.294
FKCNVCGASFTQKGNLLRHIKL [46F_47K_49N_50V_52G_53A_54S_55F_67L_, Q9UKT9] | -1.29 | -2.06 | -3.02 | -1.88
FFCNQCGRKFTQKGNLLRHIKL [46F_47F_49N_50Q_52G_53R_54K_55F_67L_, Q9UKT9] | -2.1 | -2.17 | -2 | -2.57
FRCPVCGAFFTQKGNLLRHIKL [46F_47R_49P_50V_52G_53A_54F_55F_67L_, Q9UKT9] | -0.609 | -0.0858 | 1.19 | 1.19
LKCNQCGFCCTQKGNLLRHIKL [46L_47K_49N_50Q_52G_53F_54C_55C_67L_, Q9UKT9] | -2.31 | -2.82 | -2.5 | -1.52
LFCEICGFDCTQKGNLLRHIKL [46L_47F_49E_50I_52G_53F_54D_55C_67L_, Q9UKT9] | -1.8 | -2.4 | -2.23 | -1.77
FICNQCGACFTQKGNLLRHIKL [46F_47I_49N_50Q_52G_53A_54C_55F_67L_, Q9UKT9] | -2.25 | -1.71 | -0.536 | -1.25
FKCPICGHAFTQKGNLLRHIKL [46F_47K_49P_50I_52G_53H_54A_55F_67L_, Q9UKT9] | -2.73 | -2.8 | -3.02 | -2
FHCPICGHWFTQKGNLLRHIKL [46F_47H_49P_50I_52G_53H_54W_55F_67L_, Q9UKT9] | -1.67 | -2.48 | -1.12 | -1.62
FYCEICGAGFTQKGNLLRHIKL [46F_47Y_49E_50I_52G_53A_54G_55F_67L_, Q9UKT9] | 3.64 | 3.17 | 2.39 | 0.707
FLCEICGAGFTQKGNLLRHIKL [46F_47L_49E_50I_52G_53A_54G_55F_67L_, Q9UKT9] | 2.55 | -0.336 | 1.28 | 0.798
FWCEICGAGFTQKGNLLRHIKL [46F_47W_49E_50I_52G_53A_54G_55F_67L_, Q9UKT9] | 3.64 | 2.88 | 1.29 | -0.285
FECEICGAGFTQKGNLLRHIKL [46F_47E_49E_50I_52G_53A_54G_55F_67L_, Q9UKT9] | 1.97 | -1.47 | 0.9 | 1.53
FGCEICGAGFTQKGNLLRHIKL [46F_47G_49E_50I_52G_53A_54G_55F_67L_, Q9UKT9] | 2.12 | 0.308 | 1.02 | -0.108
FQCEICGAGFTQKGNLLRHIKL [46F_47Q_49E_50I_52G_53A_54G_55F_67L_, Q9UKT9] | 2.81 | 1.87 | 1.48 | 3.09
FGCNICGALFTQKGNLLRHIKL [46F_47G_49N_50I_52G_53A_54L_55F_67L_, Q9UKT9] | -0.269 | 0.462 | 1.6 | -0.293

Reference: the supplement of paper PMC12645437, “Orthogonal IMiD-Degron Pairs Induce Selective Protein Degradation in Cells” (ACS Chemical Biology, 2025)
